We go through 96 compounds from PubChem BioAssay AID651815 (National Center for Advancing Translational Sciences (NCATS), 2012).

Out of some 2,100 compounds screened, about 1,100 (52%) were called active. Roughly 29% stayed inconclusive and do not appear here. So high a share suggests a set chosen from earlier hits. Some of the results follow. Values without a mark were called inactive. Calls follow the shape of the dose curve; as a rule, active = well fitted inhibition curve with a large enough effect; inconclusive = small, poorly fitted or top-dose-only effect; inactive = no such curve, though single readings can be large or run the other way.
% is scaled to controls: 0 for no effect and ±100 for the full control effect; potency is read from the fitted curve at half-maximal effect.

DNA dC->dU-editing enzyme APOBEC-3F (Homo sapiens), sequence (Q8IUX4 whole entry, looked up): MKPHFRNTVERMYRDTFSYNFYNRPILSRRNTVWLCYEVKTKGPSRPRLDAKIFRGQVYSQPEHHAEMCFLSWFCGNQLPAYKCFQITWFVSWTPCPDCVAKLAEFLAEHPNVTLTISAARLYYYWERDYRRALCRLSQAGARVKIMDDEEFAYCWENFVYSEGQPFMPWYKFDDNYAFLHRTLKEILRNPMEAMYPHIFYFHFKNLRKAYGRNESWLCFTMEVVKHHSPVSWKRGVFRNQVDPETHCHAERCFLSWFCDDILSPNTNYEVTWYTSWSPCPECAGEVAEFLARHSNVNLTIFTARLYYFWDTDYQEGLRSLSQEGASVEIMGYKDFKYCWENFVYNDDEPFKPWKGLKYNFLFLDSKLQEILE

The test addresses DNA dC->dU-editing enzyme APOBEC-3F (Homo sapiens) (UniProt Q8IUX4). As to the kind of experiment: qHTS for inhibitors of Vif-A3F interactions: Cherry picks counterscreen. Also: nearly all actives have a fitted effect of over 65% in size. The conditions noted are these: HeLa A3F-eYFP/Vif cells, eYFP fluorescence, 24 h; series mostly up to 46.1 µM; activity, negative = inhibitor: at the top concentration. Put shortly: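 HeLa cells stably expressing A3F-eYFP and Vif, cultured overnight, then treated 24 h at 37 degrees C with compounds at several concentrations; yellow fluorescence (488 nm Ex/500-530 nm Em) imaged on Acumen; MG132 positive control.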
On to `CC[n+]1c(/C=C/N(C)c2ccccc2)oc2ccc(F)cc21`, for which the Potency is 17.7 µM (active).
Same read-out and setting: the result for `CC1(C)Cc2ccccc2C2CC(O)C(=O)N21` (stereo unspecified) reads 18.4 µM (active); that for `CSc1nc2ccccc2cc1/C=C(\C#N)c1cccc(C)c1`, 11.2 µM (active); that for `CCN1CCc2nc3sc(C(=O)c4ccccc4)c(N)c3cc2C1`, 23.1 µM (active).
For the compound `Cc1noc(C)c1COc1ccc(C(=O)NNC(=O)c2ccccc2F)cc1`, the Potency was 9.94 µM (active).
On to `C=CCN1C=CC(=C/C=C(/C#N)C(=O)OCC)C=C1`, for which the Potency was 4.61 µM (active).
Still for that read-out and setting: the result for `O=C(CSc1nc2ccc(Nc3nc(N4CCOCC4)nc(N4CCOCC4)n3)cc2s1)Nc1ccccc1F` reads 20.6 µM (active).
For `O=C(O)c1ccc(N/N=C/C(Br)=C/c2ccccc2)cc1`, the “activity, negative = inhibitor” value was -0.273% [at 36.9 µM].
Regarding `O=C(NCc1ccc2c(c1)OCO2)c1cc([N+](=O)[O-])ccc1N1CCCCC1`, the Potency was 1.58 µM (active).
As for `CN(C)c1ccc(/C=C2\SC(=S)N(Nc3ncc(C(F)(F)F)cc3Cl)C2=O)cc1`, the Potency was 6.51 µM (active).
Regarding `CCn1c(CNC(=O)c2cc(OC)c(OC)c(OC)c2)cc2cc(C)ccc21`, the “activity, negative = inhibitor” value is 13.7%.
In the case of `Cc1nc2c3ccccc3n(Cc3ccccc3F)c2s1`, the Potency is 17.7 µM (active).
Same read-out and setting: the result for `COCCN1C(=O)/C(=C/c2ccc(N3CCCC3)cc2C)SC1=S` reads 2.91 µM (active).
`C=CCSc1nnc(C)c(/C=C/Nc2ccc(Cl)cc2)n1`: the Potency was 18.4 µM (active).
Same read-out and setting: the result for `Cc1ccc(/C=N/NC(=O)CCCOc2ccc(Cl)cc2Cl)cc1` reads 4.98 µM (active); that for `COc1cccc(C2=CC(c3cccs3)n3nnnc3N2)c1` (stereo unspecified), 5.59 µM (active).
Still for that read-out and setting: the result for `O=c1oc2c3c4c(cc2c(C(F)(F)F)c1CCN1CCOCC1)CCCN4CCC3` reads 3.66 µM (active); that for `COc1ccc(OC)c(NC(=O)Cn2c(=O)n(-c3ccc(Cl)cc3)c(=O)c3c(C)c(C)sc32)c1`, 5.8 µM (active).
On to `C/C(=N/Nc1ccc([N+](=O)[O-])cc1)c1c[nH]c2ccccc12`, for which the “activity, negative = inhibitor” value was -110%.
On the same count and under the same terms, the result for `O=[N+]([O-])c1ccc(N=Nc2ccc(O)c3ccccc23)cc1` reads -18.6% [at 36.9 µM].
As for `CCCOc1ccc2cc(C(=O)NCc3ccccc3)c(=O)oc2c1`, the “activity, negative = inhibitor” value was 16.1%.
For the compound `CCN1C(=S)SC(=O)C1=C1C=C(C)N(Cc2ccco2)C(C)=C1`, the Potency is 15.8 µM (active).
Same read-out and setting: the result for `COc1cc(C2C3=C(COC3=O)Oc3cc4c(cc32)OCO4)ccc1OC(C)=O` (stereo unspecified) reads 3.14 µM (active); that for `COc1ccccc1N1CCN(C(=O)c2cc(=O)c3cc(C)cc(C)c3o2)CC1`, 0.125 µM (active); that for `COc1ccc(/C=N/NC(=O)c2cccnc2)cc1CSc1ccccn1`, 3.14 µM (active).
Regarding `Nc1c(C(=O)c2ccccc2)sc2nsc(SCCN3CCOCC3)c12`, the Potency is 7.31 µM (active).
For the compound `Cc1sc2ncn(CC(=O)NCc3ccccc3)c(=O)c2c1C`, the “activity, negative = inhibitor” value was -9.93% [at 36.9 µM].
Turning to `O=C(COC(=O)C12CC3CC(CC(Cl)(C3)C1)C2)N1CCCCC1`, the “activity, negative = inhibitor” value was 23.5%.
As to `Cc1ccc2c(Cl)c(C)c(N3CCCC3)nc2n1`, the “activity, negative = inhibitor” value was -2.84%.
For `COc1ccc(NC(=O)/C(C#N)=C\C=C\c2ccco2)cc1`, the Potency is 7.04 µM (active).
On the same count and under the same terms, the result for `CCN(CC)c1ccc(/C=N/N=C(N)N)c(O)c1` reads 4.44 µM (active).
Same read-out and setting: the result for `N#CCSc1ccccc1NC(=O)COc1ccc(-c2nnco2)cc1` reads 17.7 µM (active); that for `CN(C)c1ccc(/C=C(/C(=O)c2ccc(Cl)cc2Cl)n2cncn2)cc1`, 14 µM (active); that for `O=C(CSc1nc(-c2ccco2)cc(C(F)(F)F)n1)Nc1cccnc1`, 11.2 µM (active).
`C=CCn1c(O)c(N=NC(=O)CNC(=O)c2ccco2)c2ccccc21`: the Potency is 11.2 µM (active).
The same measure, in the same setting: the result for `Cc1ccc2nc(SCC(=O)Nc3ccc4sc(C)nc4c3)c(C#N)cc2c1` reads 16.4 µM (active); that for `COc1ccc(-c2ccc3c(c2)S(=O)(=O)c2cccc(C(=O)NCc4cccc(OC(F)(F)F)c4)c2C3=O)cc1OC`, 3.66 µM (active).
Consider `CCn1c(SCC(=O)Nc2cccc(O)c2)nc2c1c(=O)n(C)c(=O)n2C`, for which the “activity, negative = inhibitor” value was 2.22%.
In the case of `CC(=O)Nc1ccc(S(=O)(=O)N2CCSc3ccccc32)cc1`, the Potency was 2.5 µM (active).
Take `CCS(=O)(=O)N1N=C(c2ccc(C)cc2)CC1c1cc2ccc(OC)cc2nc1Cl` (stereo unspecified): the “activity, negative = inhibitor” value is 7.7%.
Still for that read-out and setting: the result for `COc1ccc2nc(NC(=S)NC(=O)c3ccco3)sc2c1` reads 7.79%.
Turning to `Cc1ccccc1NCC(=O)N=Nc1c(O)[nH]c2ccc([N+](=O)[O-])cc12`, the “activity, negative = inhibitor” value was -10% [at 36.9 µM].
For the compound `CN(C)S(=O)(=O)c1ccc2c(c1)/C(=C/c1cc3c([nH]1)CCCC3)C(=O)N2`, the Potency was 2.23 µM (active).
The same measure, in the same setting: the result for `CCOc1ccc(NC(=O)Cn2c(=O)n(Cc3ccc(C(=O)NCc4ccc(C)cc4)cc3)c(=O)c3ccccc32)cc1` reads 14.6 µM (active); that for `CC(=O)Nc1sc2c(c1-c1nc3ccccc3s1)CCN(C(C)C)C2`, 3.26 µM (active); that for `CCN(CC)c1ccc(/C=C/c2ccncc2)cc1`, 13 µM (active).
As to `Cc1ccc2nc(-c3ccccn3)c(NC3CCCC3)n2c1`, the “activity, negative = inhibitor” value was 3.27%.
In the case of `O=C(COC(=O)c1ccc(NS(=O)(=O)c2cccs2)cc1O)NCc1ccccc1`, the Potency is 4.44 µM (active).
Regarding `O=C1c2cccc3c(N4CCCCC4)ccc(c23)C(=O)N1c1ccccc1O`, the “activity, negative = inhibitor” value is 26.8%.
As to `O=C(Nc1ccccc1-c1nc2ccccc2[nH]1)c1ccc(N2C(=O)CCC2=O)cc1`, the Potency is 16.4 µM (active).
On to `CCN(CC)c1nc2cc(OC)ccc2cc1C#N`, for which the “activity, negative = inhibitor” value was -12.2%.
As to `COc1cc(C2C(C#N)=C(N)Oc3cc(O)ccc32)cc2c1OCO2` (stereo unspecified), the Potency was 15.8 µM (active).
For the compound `O=[N+]([O-])c1ccc(Oc2cccc3cccnc23)c([N+](=O)[O-])c1`, the Potency was 14 µM (active).
On the same count and under the same terms, the result for `CCOc1ccccc1Oc1nc(C)nc2c1oc1ccccc12` reads 2.31 µM (active).
With `O=c1[nH]c2cc(Br)cnc2nc1/C=C(\O)c1ccc(F)cc1`, the Potency was 18.4 µM (active).
Consider `COc1ccc(C2=CC(c3ccc(N(C)C)cc3)n3nnnc3N2)cc1` (stereo unspecified), for which the Potency is 16.4 µM (active).
Still for that read-out and setting: the result for `CCOC(=O)c1ccc(Nc2nc3ccccc3nc2NS(=O)(=O)c2ccc(Cl)cc2)cc1` reads 14.6 µM (active); that for `C1=Cc2ccccc2/C1=C\c1cc2c3c(c1)CCCN3CCC2`, 16.4 µM (active).
Turning to `COc1ccc2nc(N3C(=O)/C(=C/c4ccccc4)NC3=S)sc2c1`, the Potency was 13 µM (active).
Turning to `Cc1cc(C)nc(Nc2nc(C(N)Cc3ccccc3)cs2)n1` (stereo unspecified), the Potency is 14 µM (active).
Still for that read-out and setting: the result for `Cc1nn(-c2ccc(F)cc2)c(Cl)c1/C=C1\C(=O)Nc2ccccc21` reads 5.59 µM (active); that for `CC(=O)Nc1ccc(-c2ccnc3c2CC(C(=O)NCc2cccc(Cl)c2)O3)cc1` (stereo unspecified), 3.53 µM (active); that for `COc1ccccc1C1c2ccc3ccccc3c2Oc2ncn(CCN(C)C)c(=N)c21` (stereo unspecified), 15.8 µM (active).
In the case of `CCOC(=O)c1csc(NC(=O)c2cc(-c3ccccn3)nc3ccccc23)n1`, the “activity, negative = inhibitor” value is 7.27% [at 36.9 µM].
Consider `CNC(=S)N/N=C/c1ccc(N2CCOCC2)s1`, for which the “activity, negative = inhibitor” value is -20.6%.
As to `CCOc1cc(-c2nnc(SCC(=O)NCc3ccccc3)nc2-c2ccc(OC)c(OCC)c2)ccc1OC`, the Potency is 2.31 µM (active).
Same read-out and setting: the result for `COc1ccccc1-c1nnc2sc(-c3cc4ccccc4o3)nn12` reads 5.59 µM (active); that for `N#CCc1ccc(NC(=O)/C=C/c2ccc([N+](=O)[O-])o2)cc1`, 11.6 µM (active).
On to `Cn1cccc1/C=C1\SC(=Nc2ccc(O)cc2)NC1=O`, for which the Potency was 6.27 µM (active).
For `COc1cc(C2Nc3ccc4ncccc4c3C3=C2C(=O)CCC3)ccc1O` (stereo unspecified), the Potency was 7.04 µM (active).
As for `Nc1c(C(=O)Nc2nc3ccccc3s2)sc2nc(-c3cccs3)ccc12`, the Potency is 18.4 µM (active).
Regarding `CC(C)CC(=O)NC(=S)N(Cc1ccccc1)Cc1ccccc1`, the “activity, negative = inhibitor” value was -4.37%.
As for `Cc1oc(C)c2c(=O)ccc3c(c12)OC(N)=C(C#N)C3c1ccc(F)cc1` (stereo unspecified), the “activity, negative = inhibitor” value is 40.3%.
For the compound `CCOC(=O)C(=Cc1ccc(-n2ccnc2)cc1)C(=O)OCC`, the Potency is 12.5 µM (active).
The same measure, in the same setting: the result for `O=[N+]([O-])c1ccc(N/N=C/c2c[nH]c3ccccc23)c(S(=O)(=O)Nc2ccc(Cl)cc2)c1` reads 18.4 µM (active).
`Cc1ccc2[nH]c(C)c(/C=C/c3cc[n+](C)cc3)c2c1`: the Potency was 1.77 µM (active).
Same read-out and setting: the result for `CCN(CC)C(=O)Cn1c(=O)n(-c2ccccc2)c(=O)c2c3c(sc21)CCC3` reads 23.1 µM (active); that for `COCCNC(=S)N/N=C/c1ccc(-c2ccc([N+](=O)[O-])cc2)o1`, 15.8 µM (active); that for `CCN(C)c1ccc(/C=C/c2ccnc3ccccc23)cc1`, 23.1 µM (active).
As to `S=C(Nc1ccccc1)N1CCn2c1nc1ccccc12`, the “activity, negative = inhibitor” value is -0.0104% [at 36.9 µM].
Turning to `Nc1c(C(=O)C2CC2)sc2nc(-c3cccs3)cc(C(F)(F)F)c12`, the Potency is 1.16 µM (active).
Same read-out and setting: the result for `CC(=O)c1cccc(-c2ccnc3c2CC(C(=O)NCc2ccco2)O3)c1` (stereo unspecified) reads 1.98 µM (active).
Still for that read-out and setting: the result for `COc1ccc(NC(=O)c2cc(-c3ccccc3OC)on2)cc1` reads 6.27 µM (active).
In the case of `CC(C)(C)OC(=O)NC(Cc1ccccc1)C(=O)N1CCC(C(=O)NCC(=O)Nc2ccc(F)cc2)CC1` (stereo unspecified), the Potency was 23.1 µM (active).
Turning to `O=[N+]([O-])c1ccc(/C=C/C2=NN(c3ccccc3)C(c3ccco3)C2)o1` (stereo unspecified), the Potency is 5.17 µM (active).
On to `CCCNc1c(F)c(F)c2c(C)c3ccccc3nc2c1F`, for which the Potency was 15.8 µM (active).
On the same count and under the same terms, the result for `COc1cc(N(C)C)c(OC)cc1/C=C/c1ccnc2ccccc12` reads 23.1 µM (active).
Still for that read-out and setting: the result for `O=C(NCc1cc(C(F)(F)F)ccc1Cl)c1cccc2c1C(=O)c1ccc(N3CCC(Cc4ccccc4)CC3)cc1S2(=O)=O` reads 14 µM (active); that for `Cc1ccc(/C(C#N)=C\c2ccc(N3CCOCC3)o2)cc1`, 15.8 µM (active).
Same read-out and setting: the result for `CCNc1ccc(Br)cc(C(=O)/C=C/c2ccc3c(c2)OCO3)c1=O` reads 18.4 µM (active).
Take `Cc1ccc(Cl)cc1NC(=O)Nc1cn(CC(C)C)c(=O)c2ccccc12`: the “activity, negative = inhibitor” value was -14.2%.
Take `O=C(c1ccccc1)C1C(=O)c2ccccc2C1=O`: the “activity, negative = inhibitor” value was 11.3%.
As to `COc1cc(C2c3cc4c(cc3OC(C)(N3CCCC3)C2C)OCO4)cc(OC)c1OC` (stereo unspecified), the Potency is 1.25 µM (active).
Regarding `Cc1ccc(C2=NN(C(=O)c3cccs3)C(c3ccccc3O)C2)cc1` (stereo unspecified), the “activity, negative = inhibitor” value was -4.39% [at 36.9 µM].
As for `Cc1cc2c(cc(C(=O)OCC(=O)NCc3cccs3)n2C(C)C)o1`, the Potency is 1.77 µM (active).
In the case of `COc1cccc(Cn2c(-c3nonc3NC(C)=O)nc3ccccc32)c1`, the Potency was 9.2 µM (active).
